About 79,000 compounds went through this panel and 15% of them were active in at least one assay; those are over-represented in the sample as a whole. Activity calls are given as the source filed them. Rule as the data show it: active = growth inhibition above about 70%; inactive = the rest.
Assays:
[1] = NCI Yeast Anticancer Drug Screen. Data for the rad50 strain (AID 155);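 also: 0% = growth of vehicle-only cultures of the same strain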; conditions: S. cerevisiae rad50 strain growth inhibition; at 50.0 µM; active compounds read high
Outline: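 Vehicle-treated cultures provide the reference for the growth inhibition reported for compound-exposed, repair-deficient yeast.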

[2] = NCI Yeast Anticancer Drug Screen. Data for the mec2-1 strain (AID 157); conditions: S. cerevisiae mec2-1 strain, at 50.0 µM, active compounds read high
Outline: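 Vehicle-treated cultures served as reference for growth inhibition of compound-exposed mec2-1 yeast.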

[3] = NCI Yeast Anticancer Drug Screen. Data for the sgs1 mgt1 strain (AID 161);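 also: 0% = growth of cultures given vehicle only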; conditions: S. cerevisiae sgs1 mgt1 strain, at 50.0 µM, active compounds read high
Outline: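 Test agents were incubated with a DNA-repair-mutant yeast strain. Growth was then read and compared against vehicle-treated controls.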

[4] = NCI Yeast Anticancer Drug Screen. Data for the cln2 rad14 strain (AID 165);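 also: 0% = growth equal to vehicle treated cultures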; conditions: S. cerevisiae cln2 rad14 strain, at 50.0 µM, active compounds read high
Outline: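 Each compound was tested on cln2 rad14 yeast. Inhibition of growth was calculated against vehicle-exposed controls.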

[5] = NCI Yeast Anticancer Drug Screen. Data for the bub3 strain (AID 167); conditions: S. cerevisiae bub3 mutant strain, at 50.0 µM, active compounds read high
Outline: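 Mutant yeast screening strain plus compound; vehicle-treated cultures serve as the 0% inhibition reference.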

[6] = NCI Yeast Anticancer Drug Screen. Data for the mlh1 rad18 strain (AID 175); conditions: S. cerevisiae mlh1 rad18 strain growth inhibition; at 50.0 µM; active compounds read high
Outline: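 Vehicle-treated cultures served as the reference for growth inhibition in a yeast strain carrying DNA damage repair alterations exposed to each compound.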

Measured: growth inhibition

O=C(O)CNc1ccccc1.[Cu+2]
inactive: [1] -38.5% | [2] -28.1% | [3] -51.5% | [4] 6.95% | [5] -35.9% | [6] -15.8%

COC1(OC)C2(Cl)C(Cl)=C(Cl)C1(Cl)C1CCCCC12 (stereo unspecified)
inactive: [1] 12.7% | [2] 11.1% | [3] 15.5% | [4] -57% | [5] -5.15% | [6] 2.3%

CC(C)(C)c1ccccc1OC(=O)Nc1ccc(F)cc1
inactive: [1] 3.65% | [2] 7.1% | [3] 7.4% | [4] -14.2% | [5] 19.1% | [6] -3.7%

COc1ccc2c3c([nH]c2c1)CCN(CCCC(=O)c1ccc(F)cc1)C3
inactive: [1] -8.15% | [2] -4% | [3] 42.6% | [4] 31.1% | [5] 45.2% | [6] 1.8%

COC(=O)c1cc(OC)c(O)c(OC)c1
inactive: [1] -1.3% | [2] -0.4% | [3] 16.6% | [4] -12.3% | [5] 4.05% | [6] -19.9%

Cn1c(/N=C(/N)N=C(N)N)cc(=O)n(C)c1=O
inactive: [1] 12.8% | [2] 5.45% | [3] 20.3% | [4] 34.7% | [5] 29.6% | [6] 21.8%

CCCCNC1(N(C)C)N=C(N(C)C)N=C(N(C)C)O1 (stereo unspecified)
inactive: [1] -2.2% | [2] -1.4% | [3] -1.05% | [4] 17.8% | [5] 8.35% | [6] -0.45%

CC(C)(C)OC(=O)NN(CC(=O)OCc1ccccc1)N=O
inactive: [1] 5.35% | [2] -2.15% | [3] 2.9% | [4] -42.5% | [5] 10.2% | [6] -7.6%

CCOC1OC(C2COC(=O)O2)C(O)C1O (stereo unspecified)
inactive: [1] 15.8% | [2] 10.6% | [3] -3.85% | [4] -71.2% | [5] 7.4% | [6] -3%

CN(C)C(=S)/N=c1\ss/c(=N\C(=S)N(C)C)n1C1CCCCC1
inactive: [1] 15% | [2] 9.35% | [3] 13.4% | [4] -23.1% | [5] -18.6% | [6] 22.2%

BrCCCOc1ccccc1Br
inactive: [1] 14.6% | [2] -11.2% | [3] 1.6% | [4] -32.1% | [5] 4.2% | [6] 14.2%

CN(C)CCC1(C2=CCCC2)CC/C(=C\c2ccccc2)C1=O (stereo unspecified)
inactive: [1] 16.9% | [2] -17.8% | [3] -5.6% | [4] 14.7% | [5] -45.6% | [6] 2.5%

CCOC(=O)N1c2ccccc2OC1C#N (stereo unspecified)
inactive: [1] -17.3% | [2] 1.3% | [3] -4.4% | [4] -33.1% | [5] 51.3% | [6] 13.5%

COc1ccc(C2=NC(=O)OC2(C)C)cc1
inactive: [1] -6.95% | [2] -20.2% | [3] -5.7% | [4] -11% | [5] -8.6% | [6] -10.2%

Cc1cc2c(cc1C)N1C(Cl)=C3CCCCC3=C(C#N)C1N2 (stereo unspecified)
inactive: [1] 30.7% | [2] 30.4% | [3] 20.5% | [4] 28.3% | [5] 13.9% | [6] -8.95%

Clc1ccc2nsnc2c1
inactive: [1] 14.2% | [2] -12.8% | [3] 24.9% | [4] 16.8% | [5] 18.9% | [6] 35%

O=CN1CCN(C=S)CC1
inactive: [1] -14% | [2] -10.2% | [3] -9.9% | [4] 3.75% | [5] 2.6% | [6] -15.4%

COc1cccc2c1C(=O)c1c(O)c3c(c(O)c1C2=O)C[C@@](O)(c1csc(-c2ccncc2)n1)C[C@@H]3OC1CC(N)C(O)C(C)O1 (stereo partly specified)
inactive: [1] 22.8% | [2] 15.4% | [3] 17.2% | [4] 32.2% | [5] -2.25% | [6] 25.8%

CN(c1ccccc1Cl)S(=O)(=O)c1ccccc1[N+](=O)[O-]
inactive: [1] 5.15% | [2] -30.1% | [3] 31.2% | [4] -18% | [5] 38% | [6] 2.95%

Cc1cc(=O)cc(-c2ccccc2)[nH]1
inactive: [1] -32.5% | [2] -11.3% | [3] -12.5% | [4] -37.3% | [5] -2.5% | [6] 6.55%

Clc1cccc(NCNC2Nc3ccccc3N2)c1
inactive: [1] 39% | [2] 20% | [3] 6.6% | [4] -14.3% | [5] 18.1% | [6] 27.9%

CN(C)C(=N/O)/C(=N\O)N(C)C
inactive: [1] -5.05% | [2] -25% | [3] -23.1% | [4] -6.35% | [5] -23.8% | [6] -0.2%

CN(C)C=NCC(O)c1ccccc1 (stereo unspecified)
inactive: [1] 13.3% | [2] 15% | [3] 0% | [4] -3% | [5] -21.2% | [6] -22.1%

NC(=O)C(=O)N/N=C(\CC1(O)C(=O)Nc2ccccc21)c1ccc2ccccc2c1 (stereo unspecified)
inactive: [1] 17.4% | [2] 16.5% | [3] 7.5% | [4] 48.5% | [5] 35% | [6] 12.1%

Cc1cc(=O)[nH]c(NNC(C#N)c2ccc([N+](=O)[O-])cc2)n1 (stereo unspecified)
inactive: [1] -18.5% | [2] 0.35% | [3] -36.1% | [4] -8.8% | [5] -30.6% | [6] -50.9%

Cc1c(Cl)ccc([N+](=O)[O-])c1Cl
inactive: [1] 10.7% | [2] -6.85% | [3] -3.35% | [4] 18.3% | [5] 14.8% | [6] 29.4%

CCOC(=O)c1ccc(NC(=O)/C=C/c2ccccc2)cc1
inactive: [1] -4.55% | [2] 11.4% | [3] 17.4% | [4] -24.3% | [5] 30.1% | [6] 6.3%

N#Cc1sc2c(c1OC(=O)c1ccccc1)c(=O)n(-c1ccccc1)c(=S)n2-c1ccccc1
inactive: [1] -2.65% | [2] 10.8% | [3] 3.45% | [4] -12.4% | [5] -5.95% | [6] 18%

CC(=O)OCCN(C)C
inactive: [1] 3.4% | [2] -1.85% | [3] -16% | [4] 8.5% | [5] -19.4% | [6] -10.4%

COc1cccc(N2C(=O)[C@H]3[C@H]4CC(C(C)(C)C)CC[C@H]4c4c([nH]c5ccccc45)[C@H]3C2=O)c1 (stereo partly specified)
inactive: [1] 1.65% | [2] -18.9% | [3] 8.25% | [4] 31.7% | [5] -9.4% | [6] -2.4%

FC(F)(F)c1cccc(NC(=S)SCc2ccc(Cl)c(Cl)c2)c1
active: [1] 98.3% | [2] 98.8% | [3] 98.8% | [4] 99.1% | [5] 98% | [6] 98.2%

O=C(O)CSSCC(=O)O
inactive: [1] -0.15% | [2] -16.6% | [3] -18.8% | [4] 23.1% | [5] -10.2% | [6] -24.5%

CCCCN(CCCC)CC(O)c1cc(-c2c(Cl)cccc2Cl)nc2c(Cl)cc(Cl)cc12 (stereo unspecified)
inactive: [1] 53.3% | [2] 55.3% | [3] 55% | [4] 13.8% | [5] 20.8% | [6] 64.1%

O=C(NC1(C(=O)Oc2ccc([N+](=O)[O-])cc2)CCCC1)OCc1ccccc1
inactive: [1] 7.25% | [2] 20.2% | [3] 26.1% | [4] 8.85% | [5] -1.7% | [6] 28.9%

CCc1nc2c(cnn2C)c(=O)n1-c1ccccc1
inactive: [1] -5% | [2] -6.35% | [3] -1.2% | [4] 3.9% | [5] 10.6% | [6] 7.55%

Cc1c(-c2ccccc2)c2ccccc2c2ccccc12
inactive: [1] -10% | [2] -15.6% | [3] -4.25% | [4] 0.1% | [5] 2.2% | [6] -14.4%

CCOC(=O)C(C)NCc1ccccc1 (stereo unspecified)
inactive: [1] 2.15% | [2] 0.1% | [3] -1.4% | [4] -39.6% | [5] 0.95% | [6] -3.25%

COC(=O)C(CC(=O)Nc1ccc(Cl)c(Cl)c1)C(=O)C(=O)NC1C2CC3CC(C2)CC1C3 (stereo unspecified)
inactive: [1] -3.15% | [2] 13.8% | [3] -14.1% | [4] 7.8% | [5] -8.65% | [6] -9.05%

Cc1ccc(S(=O)(=O)N/N=C2\CCC3CC3CC\C2=N/NS(=O)(=O)c2ccc(C)cc2)cc1 (stereo unspecified)
inactive: [1] -0.85% | [2] -4.4% | [3] 0.6% | [4] -9.1% | [5] -2.7% | [6] -5.75%

Cc1nc(Nc2ccc(Cl)c(Cl)c2)sc1C(=O)/C=C/c1ccc2c(c1)OCO2
inactive: [1] 39.5% | [2] 23.1% | [3] 13.6% | [4] -2.2% | [5] -7.75% | [6] 38.3%

Oc1ccccc1C=Nc1ccc(I)cc1.Oc1ccccc1C=Nc1ccc(I)cc1.[Co]
inactive: [1] 15.8% | [2] 23.1% | [3] 18.6% | [4] 9.45% | [5] 17.6% | [6] 36.8%
